# In the library only some 2.2% were active in any assay of this set; here they are far more common.
# FAS TE block: inhibitors of human fatty acid synthase thioesterase domain; inhibition, % at 15 µM; 0.67% of 360,000 active; recombinant FAS-TE, OMFH fluorogenic substrate, fluorescence endpoint;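 active = compounds whose normalised, plate-corrected inhibition of enzyme fluorescence in the single-dose primary screen is 50% or more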
# Cardio protect: modulators protecting cardiomyocytes from myocardial damage; H9c2 cardiomyocytes, H2O2 injury protection, ATPLite, 2 h; protection from H2O2 cell death, % at 20 µM; 0.63% of 360,000 active; AID 588492;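 active = compounds giving at least 50% protection of heart cells from peroxide-induced death in the single-dose screen, raw or plate-pattern-corrected value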
# PLCb3 inh: blocks human PLC-beta3 enzyme activity. AID 720704. inhibition, % at 12.2 µM. Q01970. Purified PLC-beta3, fluorogenic substrate, fluorescence. 0.18% of 370,000 active
# PLC-gamma1 inh: inhibitors of human phospholipase C gamma1; purified PLC-gamma1, fluorogenic substrate, fluorescence; inhibition, % at 12.2 µM; 0.84% of 370,000 active; AID 720700; in the data active = inhibition above about 9.5%
# PLCgamma1 ctr: PLC-gamma1 inhibition, counter-screen for PLC-beta3 hits. shares compounds with PLC-gamma1 inh. purified PLC-gamma1, fluorogenic substrate, fluorescence. inhibition, % at 12.3 µM. 3.1% of 3,300 active. AID 743258; in the data active = inhibition above about 9.5%
# PLCb3 confirm: confirmation of human PLC-beta3 inhibitors; shares compounds with PLC-gamma1 inh; 1% of 3,300 active; AID 743261; inhibition, % at 12.3 µM; purified PLC-beta3, fluorogenic substrate fluorescence
# Hits are given with their value; . = inactive; / = not tested or not shown. Cut-off read from the data, not from the text of the source, unless noted: active = inhibition above about 11%; inactive = the rest.
SMILES,FAS TE block,Cardio protect,PLCb3 inh,PLC-gamma1 inh,PLCgamma1 ctr,PLCb3 confirm
Cc1cccc(C)c1NC(=O)C1CCCN1S(=O)(=O)c1ccc2c(c1)n(C)c(=O)c(=O)n2C (stereo unspecified),.,.,/,/,/,/
Cc1ccnc(NC(=S)N2CCC(Nc3cccc(C(F)(F)F)c3)CC2)c1,/,/,.,.,/,/
Cc1ccc(C(=O)Nc2nnc(-c3ccco3)o2)cc1,.,.,.,.,/,/
O=C(NCc1ccco1)C1CCCN(S(=O)(=O)c2ccc([N+](=O)[O-])cc2)C1 (stereo unspecified),/,/,.,.,/,/
Cc1ccc(OCCn2c(CCNC(=O)C3CCCCCC3)nc3ccccc32)cc1,/,/,12,17,9.6,.
Cn1nc(C(=O)OCC(=O)N2CCc3ccccc32)c2ccccc2c1=O,.,.,.,.,/,/
COC(=O)c1cc(C(C)c2c[nH]c3ccccc23)n2ccccc12 (stereo unspecified),/,/,.,.,/,/
O=C(/C=N/O)Nc1ccc(F)cc1,.,.,.,9.5,.,.
O=C(CCc1ccccc1-c1ccccc1CCNC(=O)c1ccc(F)c(F)c1)NCc1ccccc1,/,/,.,.,/,/
CC(C)CC(COCc1cccc(Cl)c1)N1CCN(C(=O)c2ccc(C(F)(F)F)cc2)CCC1=O (stereo unspecified),.,.,.,.,/,/
CN(C)c1nc(Oc2ccc(=O)n(-c3ccccc3)n2)nc(N2CCOCC2)n1,.,.,.,13,.,.
Nc1ccc(C(=O)OCC(=O)Nc2ccc3c(c2)OCO3)cc1[N+](=O)[O-],.,.,.,.,/,/
Brc1ccc(CSc2nnc(-c3ccccn3)n2Cc2ccco2)cc1,.,.,.,.,/,/
COc1ccc(Br)cc1/C=N/n1c(COc2ccccc2)n[nH]c1=S,.,.,.,11,.,.
Cc1ccc(NC(=O)CN(C)C(=O)Cc2ccc(Cl)cc2Cl)cc1,.,.,.,11,.,.
CC(C)(C)OC(=O)NCc1ccccc1/C=C/S(=O)(=O)NC1CCCC1,/,/,.,.,/,/
Nc1ccc(N2CCOCC2)c2nonc12,.,.,.,31.0,.,.
CC1CCC2(CCC(=O)N2CCCOC(=O)Nc2cccc(C(F)(F)F)c2)CC1 (stereo unspecified),/,/,.,.,/,/
COc1ccc(CCNC(=O)CSc2ncn[nH]2)cc1,.,.,.,10,.,.
COc1cccc(C(=O)Nc2cccc3ccccc23)c1,.,.,.,15,.,.
C=CCN1[C@@H](C)[C@@H](c2ccccc2)Oc2c(Cl)cccc2S1(=O)=O,/,/,.,.,/,/
COc1cccc(C(NC(C)=O)c2nc(-c3ccc4ccccc4c3)cs2)c1 (stereo unspecified),.,.,.,.,/,/
CCOCCCNC(=O)CN1CCN(S(=O)(=O)c2ccc3c(c2)CCC3)CC1,.,.,.,9.6,.,.
Cc1c(Br)c(O)c(Br)c2sc(=O)oc12,.,.,.,9.9,.,.
C#CCNC(=O)C[C@@H]1C(=O)N(CC=C)C2=CCCCC[C@]21C(=O)OC,/,/,.,.,/,/
SMILES,FAS TE block,Cardio protect,PLCb3 inh,PLC-gamma1 inh,PLCgamma1 ctr,PLCb3 confirm
CN(C)S(=O)(=O)c1cccc(C(=O)N/N=C\c2ccccc2[N+](=O)[O-])c1,/,/,.,.,/,/
COc1cc(/C=N/NC(=O)c2cccc([N+](=O)[O-])c2)cc(OC)c1O,.,.,.,.,/,/
O=C(c1ccccc1)C12COc3ccccc3C1ON=C2c1ccccc1 (stereo unspecified),/,/,.,.,/,/
COc1cc(/C=C2/C(=O)CNC2=O)ccc1O,.,.,.,.,/,/
O=C(NCc1cccnc1)Nc1ccc(Cl)c(Cl)c1,.,.,.,9.6,.,.
CC1(C)CC(=O)C=C(C2CC2)C1=O,/,/,.,.,/,/
Cc1ccc(/C=C/C(=O)O)cc1S(=O)(=O)NC1CCS(=O)(=O)C1 (stereo unspecified),.,.,.,11.2,.,.
O=C(NC1CCCCN(Cc2cccc(F)c2)C1=O)c1ccc(F)cc1 (stereo unspecified),/,/,.,.,/,/
Cc1ccc(C(=O)NC(=S)Nc2ccc(CN3CCOCC3)cc2)cc1,.,.,.,10,.,.
O=C(Nc1ccccc1)c1cc(C2CCCCN2S(=O)(=O)c2ccccc2)on1 (stereo unspecified),.,.,.,10,.,.
Cc1ccc(S(=O)(=O)N2CCN(Cc3nc4sc5c(c4c(=O)[nH]3)CCCC5)CC2)cc1,.,.,.,.,/,/
COc1ccc(OCCn2cc(/C(N)=N/O)c3ccccc32)cc1,.,.,11,.,.,.
N#C/C(=C\c1ccco1)C(=O)NCC1CCCO1 (stereo unspecified),.,.,13,11,.,.
Cc1cc(C(=O)N/N=C/c2cccnc2)n[nH]1,.,.,.,10,.,.
O=C(NN1C(=O)c2ccccc2NC1c1ccccn1)c1ccc([N+](=O)[O-])cc1 (stereo unspecified),.,.,.,.,/,/
CCC[C@H]1[C@@H](NC(=O)c2cccc(N(C)C)c2)CC[C@@]23CCCN2C(=O)CCC[C@@H]13,/,/,.,.,/,/
COc1ccc(C(=O)NCC2CCCN2S(=O)(=O)c2ccccc2)cc1OC (stereo unspecified),.,.,.,9.5,.,.
CN(CC(=O)Nc1cccc(F)c1)C(=O)CCCc1cccs1,.,.,.,13,.,.
COc1cccc(C(=O)NNS(=O)(=O)c2ccccc2)c1,.,.,.,12,.,.
CC1CCCCN1C(=O)CSc1nc2ccccc2n1CC(=O)N1CCc2ccccc21 (stereo unspecified),.,.,.,9.6,.,.
Cc1ccc(-c2cc(C(=O)N/N=C/c3cccnc3)n[nH]2)o1,.,.,.,.,/,/
CCOc1ccc(CCNC(=O)COC(=O)c2oc3ccccc3c2COC)cc1OCC,.,.,.,14,.,.
O=C(NCC(c1ccccc1)c1ccccc1)[C@H](Cc1c[nH]c2ccccc12)NC1(C(=O)NC2CCCCC2)CCCC1,/,/,.,.,/,/
O=C(NCCc1nc2ccccc2n1CCOc1cc(F)ccc1F)C1CCCCC1,/,/,11,11,.,.
COc1ccc(NC(=O)c2cccc3ccccc23)cc1,.,.,.,9.9,.,.
O=C(O)c1cccc2cccc(-c3c4ccc(=O)c(O)c-4oc4c(O)c(O)ccc34)c12,.,.,.,39,28,.
O=C(CN1C(=O)/C(=C/c2ccco2)SC1=S)Nc1ccc(O)c(C(=O)O)c1,.,.,.,46,36,.
COc1ccc(N2CC(C(=O)NCCC3=CCCCC3)CC2=O)c(OC)c1 (stereo unspecified),.,.,.,.,/,/

# Screening data from PubChem BioAssay.
